Several values for one entry are separate records, joined by “and”; a condition that tells them apart may be missing. Identical values can stand only once. Records with an inconclusive call do not appear. Activity calls are given as the source filed them. The call rests on the fitted dose curve; in most records, active means well fitted curve in the direction sought with a large enough effect; inconclusive means small, poorly fitted or top-dose-only effect, or another doubt; inactive means no such curve, though single readings can be large; an effect the other way counts as inactive or inconclusive.
How the values were obtained:
[1] = qHTS of pediatric cancer cell lines to identify multiple opportunities for drug repurposing: Primary screen for NB1643 cells (AID 1347099); further: nearly all actives have a fitted effect of over 50% in size; further: potency means the concentration at half of the fitted maximal effect;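 on activity change, negative = cytotoxic: plate controls were DMSO neutral control for no effect and bortezomib positive control for full effect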
Summary of the method: (§1)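 CRCs from 8- or 11-point titrations (lowest final 0.59 nM NPC, 0.78 nM MIPE). Cell viability: CellTiter-Glo after 48 h incubation, 15 min room-temperature development, luminescence imaging.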

[2] = qHTS of pediatric cancer cell lines to identify multiple opportunities for drug repurposing: Primary screen for LAN-5 cells (AID 1347100); further: potency means the concentration at half of the fitted maximal effect;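 on activity change, negative = cytotoxic: plate controls were DMSO neutral control for no effect and bortezomib positive control for full effect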
Summary of the method: (§2)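 Cells (500-1,000/well) rested 5 h, then received compounds for 48 h; metabolically active cells were measured by CellTiter-Glo luminescence. Final concentrations spanned up to 46 µM (MIPE, 11-point) or 0.59 nM-46 µM (NPC, 8-point) in primary screens, 11-point in follow-ups.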

[3] = qHTS of pediatric cancer cell lines to identify multiple opportunities for drug repurposing: Primary screen for BT-12 cells (AID 1347101); further: nearly all actives have a fitted effect of over 25% in size; further: potency means the concentration at half of the fitted maximal effect;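 on activity change, negative = cytotoxic: plate controls were DMSO for no effect and bortezomib positive control for full effect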
Summary of the method: as §2

[4] = qHTS of pediatric cancer cell lines to identify multiple opportunities for drug repurposing: Primary screen for Rh18 cells (AID 1347102); further: on the % scale 0 is the no-effect control and ±100 the full control effect; nearly all actives have a fitted effect of over 65% in size
Summary of the method: as §2

[5] = qHTS of pediatric cancer cell lines to identify multiple opportunities for drug repurposing: Primary screen for RD cells (AID 1347104); further: nearly all actives have a fitted effect of over 55% in size;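 on activity change, negative = cytotoxic: plate controls were DMSO for no effect and bortezomib for full effect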
Summary of the method: as §1

[6] = qHTS of pediatric cancer cell lines to identify multiple opportunities for drug repurposing: Primary screen for MG 63 (6-TG R) cells (AID 1347105); further: nearly all actives have a fitted effect of over 50% in size; on activity change, negative = cytotoxic: on the % scale 0 is the no-effect control and ±100 the full control effect
Summary of the method: as §1

[7] = qHTS of pediatric cancer cell lines to identify multiple opportunities for drug repurposing: Primary screen for control Hh wild type fibroblast cells (AID 1347106); further: nearly all actives have a fitted effect of over 55% in size;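 on activity change, negative = cytotoxic: series mostly up to about 46 µM; on the % scale 0 is the no-effect control and ±100 the full control effect; a drop in luminescence marks cytotoxicity and a rise apparent proliferation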
Summary of the method: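 Viability after 48 h compound treatment at 37C, 500-1,000 cells/well, read as ATP luminescence with CellTiter-Glo. Primary screens used 11-point (MIPE, 0.78 nM-46 µM) or 8-point (NPC, 0.59 nM-46 µM) final concentrations; follow-up screens used 11-point dilutions.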

[8] = qHTS of pediatric cancer cell lines to identify multiple opportunities for drug repurposing: Primary screen for Rh30 cells (AID 1347107); further: series mostly up to about 46 µM; on the % scale 0 is the no-effect control and ±100 the full control effect; nearly all actives have a fitted effect of over 75% in size
Summary of the method: as §2

[9] = qHTS of pediatric cancer cell lines to identify multiple opportunities for drug repurposing: Primary screen for Rh41 cells (AID 1347108); further: nearly all actives have a fitted effect of over 70% in size;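 on activity change, negative = cytotoxic: series mostly up to about 46 µM; luminescence drop marks cytotoxic hits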
Summary of the method: as §1

[10] = qHTS of pediatric cancer cell lines to identify multiple opportunities for drug repurposing: Primary screen for OHS-50 cells (AID 1347103); further: nearly all actives have a fitted effect of over 40% in size; further: potency means the concentration at half of the fitted maximal effect;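 on activity change, negative = cytotoxic: plate controls were DMSO neutral control for no effect and bortezomib positive control for full effect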
Summary of the method: as §2

[11] = qHTS of pediatric cancer cell lines to identify multiple opportunities for drug repurposing: Confirmatory screen for A673 cells (AID 1347110);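 further: cells exposed to compound for 48 h before the viability read; nearly all actives have a fitted effect of over 65% in size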; further: potency means the concentration at half of the fitted maximal effect
Summary of the method: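 A673 cells seeded at 500-1,000 cells/well, rested 5 h, then dosed; primary MIPE 11-point (0.78 nM to 46 µM), NPC (0.59 nM to 46 µM); confirmatory 11-point. CellTiter-Glo luminescence after 48 h.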

[12] = qHTS of pediatric cancer cell lines to identify multiple opportunities for drug repurposing: Confirmatory screen for SK-N-MC cells (AID 1347111);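 further: cells exposed to compound for 48 h before the readout; nearly all actives have a fitted effect of over 70% in size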; further: potency means the concentration at half of the fitted maximal effect;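 on activity change, negative = cytotoxic: plate controls were DMSO for no effect and bortezomib for full effect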
Summary of the method: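 Seed 500-1,000 cells/well; rest 5 h at 37 degrees C. Pin-transfer compounds, 11-point titration. Incubate 48 h. Add CellTiter-Glo, 15 min RT, read luminescence.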

[13] = qHTS of pediatric cancer cell lines to identify multiple opportunities for drug repurposing: Confirmatory screen for BT-12 cells (AID 1347112); further: nearly all actives have a fitted effect of over 55% in size; further: potency means the concentration at half of the fitted maximal effect; on activity change, negative = cytotoxic: on the % scale 0 is the no-effect control and ±100 the full control effect
Summary of the method: as §2

[14] = qHTS of pediatric cancer cell lines to identify multiple opportunities for drug repurposing: Confirmatory screen for DAOY cells (AID 1347114); further: nearly all actives have a fitted effect of over 65% in size; on activity change, negative = cytotoxic: on the % scale 0 is the no-effect control and ±100 the full control effect
Summary of the method: (§3)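 Viability measured as metabolically active cells via CellTiter-Glo luminescence following 48 hours of compound exposure, 11-point dilutions in confirmatory testing. 500-1,000 cells/well plated 5 hours before dosing; controls were DMSO and 2.3 µM bortezomib.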

[15] = qHTS of pediatric cancer cell lines to identify multiple opportunities for drug repurposing: Confirmatory screen for BT-37 cells (AID 1347117); further: nearly all actives have a fitted effect of over 55% in size; further: potency means the concentration at half of the fitted maximal effect
Summary of the method: as §2

[16] = qHTS of pediatric cancer cell lines to identify multiple opportunities for drug repurposing: Confirmatory screen for TC32 cells (AID 1347118);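 further: cells exposed to compound for 48 h before the read; nearly all actives have a fitted effect of over 65% in size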; further: potency means the concentration at half of the fitted maximal effect
Summary of the method: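 Luminescent CellTiter-Glo read-out of metabolically active TC32 cells after 48 h compound exposure. Primary: MIPE 11-point, 0.78 nM–46 µM; NPC 8-point, 0.59 nM–46 µM. Confirmatory: 11-point dilutions.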

[17] = qHTS of pediatric cancer cell lines to identify multiple opportunities for drug repurposing: Confirmatory screen for NB1643 cells (AID 1347109); further: nearly all actives have a fitted effect of over 45% in size;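 on activity change, negative = cytotoxic: plate controls were DMSO for no effect and bortezomib for full effect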
Summary of the method: as §2

[18] = qHTS of pediatric cancer cell lines to identify multiple opportunities for drug repurposing: Confirmatory screen for LAN-5 cells (AID 1347113); further: nearly all actives have a fitted effect of over 65% in size
Summary of the method: as §2

[19] = qHTS of pediatric cancer cell lines to identify multiple opportunities for drug repurposing: Confirmatory screen for NB-EBc1 cells (AID 1347115);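 further: cells exposed to compound for 48 h before the viability read; nearly all actives have a fitted effect of over 45% in size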
Summary of the method: as §2

[20] = qHTS of pediatric cancer cell lines to identify multiple opportunities for drug repurposing: Confirmatory screen for SJ-GBM2 cells (AID 1347116); further: nearly all actives have a fitted effect of over 60% in size
Summary of the method: as §3

CC(C)(N)Cc1ccc(Cl)cc1
inactive: Potency [1] | Potency [2] | Potency [3] | Potency [4] | Potency [5] | Potency [6] | Potency [7] | Potency [8] | Potency [9]

C[C@@H]1[C@@H](C(=O)C[C@H]2O[C@@H]3O[C@]4(C)CC[C@@H]5[C@H](C)CC[C@@H]([C@H]2C)[C@@]35OO4)O[C@@H]2O[C@]3(C)CC[C@H]4[C@H](C)CC[C@@H]1[C@@]24OO3
active: Potency [1] 4.69 µM | Potency [2] 16.6 µM | Potency [3] 0.432 µM | Potency [10] 0.385 µM | Potency [11] 6.57 µM | Potency [12] 2.93 µM | Potency [13] 14.7 µM | Potency [15] 1.65 µM | Potency [16] 9.27 µM
inactive: Potency [4] | Potency [6] | Potency [7] | Potency [8] | Potency [14]

CC(CCc1ccccc1)NC(C)C(O)c1ccc(O)cc1 (stereo not drawn)
inactive: Potency [1] | Potency [2] | Potency [3] | Potency [4] | Potency [5] | Potency [6] | Potency [7] | Potency [8]

O=P1(NCCCl)OCCCN1CCCl (stereo not drawn)
inactive: Potency [1] | Potency [2] | Potency [3] | Potency [4] | Potency [10] | Potency [5] | Potency [6] | Potency [7] | Potency [8] | Potency [9] | Potency [17] | Potency [11] | Potency [12] | Potency [13] | Potency [18] | Potency [14] | Potency [19] | Potency [20] | Potency [15] | Potency [16]

c1ccc2c(c1)OCC(C1=NCCN1)O2 (stereo not drawn)
active: Potency [1] 23.7 µM | Potency [2] 26.6 µM | Potency [3] 19.5 µM | Potency [5] 21.1 µM
inactive: Potency [8]

NCC(CC(=O)O)c1ccc(Cl)cc1 (stereo not drawn)
inactive: activity change, negative = cytotoxic [1] -5.29% [at 0.597 µM] | activity change, negative = cytotoxic [2] -9.23% [at 0.597 µM] | activity change, negative = cytotoxic [3] 1.13% [at 0.745 µM] | activity change, negative = cytotoxic [4] -2.74% [at 0.597 µM] | activity change, negative = cytotoxic [10] -11.1% [at 0.73 µM] | activity change, negative = cytotoxic [5] 1.05% [at 0.597 µM] | activity change, negative = cytotoxic [6] -15.2% [at 0.597 µM] | activity change, negative = cytotoxic [7] 6.77% [at 0.597 µM] | activity change, negative = cytotoxic [8] -0.257% [at 0.597 µM] | activity change, negative = cytotoxic [9] 9.97% [at 0.597 µM]

CC[N+]1(C)CCCC(OC(=O)C(O)(c2ccccc2)c2ccccc2)C1 (stereo not drawn)
inactive: Potency [1] | Potency [2] | Potency [3] | Potency [4] | Potency [10] | Potency [5] | Potency [6] | Potency [7] | Potency [8] | Potency [9]

C[C@@H]1O[C@@H](O[C@H]2C[C@@H](O)[C@]3(CO)[C@H]4[C@H](O)C[C@]5(C)[C@@H](C6=CC(=O)OC6)CC[C@]5(O)[C@@H]4CC[C@]3(O)C2)[C@H](O)[C@H](O)[C@H]1O
active: Potency [1] 187 nM and 299 nM | Potency [2] 46.9 nM and 211 nM | Potency [3] 27.3 nM and 61.7 nM | Potency [10] 19.3 nM and 49 nM | Potency [5] 14.8 nM and 33.5 nM | Potency [6] 14.8 nM and 33.5 nM | Potency [7] 14.8 nM | Potency [17] 369 nM and 585 nM | Potency [11] 329 nM and 282 nM | Potency [12] 131 nM and 293 nM | Potency [13] 131 nM and 147 nM | Potency [18] 329 nM and 414 nM | Potency [14] 73.7 nM and 56.2 nM | Potency [20] 0.261 µM | Potency [15] 65.7 nM and 92.8 nM | Potency [16] 92.8 nM and 165 nM
inactive: Potency [8]

O=C(O)c1ccc2[nH]cc(CCCCN3CC=C(c4ccccc4)CC3)c2c1
inactive: Potency [1] | Potency [2] | Potency [3] | Potency [4] | Potency [5] | Potency [6] | Potency [7] | Potency [8] | Potency [9]

c1ccc(C2CC2)c(OCC2=NCCN2)c1
inactive: Potency [1] | Potency [2] | Potency [3] | Potency [4] | Potency [5] | Potency [6] | Potency [7] | Potency [8] | Potency [9]

CC(=O)[C@H]1CC[C@H]2[C@@H]3CC[C@H]4C[C@H](O)CC[C@]4(C)[C@H]3C(=O)C[C@]12C
inactive: Potency [1] | Potency [2] | Potency [3] | Potency [4] | Potency [5] | Potency [6] | Potency [7] | Potency [8] | Potency [9]

CC[C@@H](CO)NC(=O)[C@@H]1C=C2c3cccc4[nH]cc(c34)C[C@H]2N(C)C1
inactive: Potency [1] | Potency [2] | Potency [3] | Potency [4] | Potency [10] | Potency [5] | Potency [6] | Potency [7] | Potency [8] | Potency [9]

CC1OC(C)OC(C)O1 (stereo not drawn)
inactive: Potency [1] | Potency [2] | Potency [3] | Potency [4] | Potency [5] | Potency [6] | Potency [7] | Potency [8] | Potency [9]

CNC(=O)N1N=C(c2ccc(N)cc2)c2cc3c(cc2CC1C)OCO3 (stereo not drawn)
inactive: Potency [7] | Potency [8]
active: Potency [2] 5.9 µM | Potency [10] 3.85 µM

CN(C)CCN(C)CCc1ccc(Cl)c(Cl)c1
inactive: Potency [2] | Potency [3] | Potency [4] | Potency [6] | Potency [7] | Potency [8] | Potency [9]

Oc1cc(Cl)ccc1Oc1ccc(Cl)cc1Cl
inactive: Potency [7] | Potency [8]
active: Potency [1] 35.1 µM | Potency [3] 20.5 µM | Potency [10] 28.9 µM | Potency [5] 39.4 µM and 23.7 µM | Potency [6] 24.8 µM

C=C(C)[C@H]1Cc2c(ccc3c2O[C@@H]2COc4cc(OC)c(OC)cc4[C@@H]2C3=O)O1
inactive: Potency [7] | Potency [8]
active: Potency [2] 1.68 µM and 526 nM | Potency [3] 87.1 nM and 122 nM | Potency [10] 138 nM and 243 nM | Potency [9] 1.06 µM | Potency [11] 3.69 µM | Potency [12] 1.65 µM | Potency [13] 2.61 µM | Potency [18] 1.17 µM | Potency [19] 0.293 µM | Potency [15] 2.61 µM | Potency [16] 0.329 µM

CO[C@]12CC[C@@]3(C[C@@H]1[C@](C)(O)C(C)(C)C)[C@@H]1Cc4ccc(O)c5c4[C@@]3(CCN1CC1CC1)[C@H]2O5
active: Potency [10] 25 µM | Potency [6] 30.3 µM

CN(C)[C@@H]1C(=O)C(C(N)=O)=C(O)[C@@]2(O)C(=O)C3=C(O)c4c(O)cccc4[C@@](C)(O)[C@H]3C[C@@H]12
inactive: Potency [2] | Potency [4] | Potency [10] | Potency [5] | Potency [6] | Potency [7] | Potency [8] | Potency [9]

O=c1[nH]c2ccccc2n1CCCN1CCC(n2c(=O)[nH]c3cc(Cl)ccc32)CC1
active: Potency [17] 7.37 µM | Potency [11] 26.1 µM | Potency [12] 5.22 µM | Potency [18] 9.27 µM | Potency [14] 23.3 µM | Potency [19] 16.5 µM | Potency [20] 13.1 µM | Potency [15] 8.27 µM | Potency [16] 3.29 µM
inactive: Potency [1] | Potency [2] | Potency [4] | Potency [10] | Potency [5] | Potency [6] | Potency [7] | Potency [8] | Potency [9]
